Compound activity from PubChem BioAssay.
A selection: hits, their analogues and other compounds. The true share with any hit is near 4%.
Peg3 prom inh: Peg3 promoter-driven luciferase inhibitors, primary screen, cell-based, HeLa, luciferase luminescence. HeLa PEG-Prom luciferase reporter, overnight. AID 588405, 2011. inhibition, % at 20 µM. hit rate 1.7% among 360,000;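 active = inhibition of at least 50% at 20 µM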
CF NFkB inh: inhibitors of PAF-induced NF-kB signaling, primary screen, cell-based, GFP fluorescence, uHTS; KKLEB NF-kB-GFP reporter, GFP fluorescence overnight; hit rate 0.86% among 360,000; inhibition, % at 5 µM;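 active = at least 50% inhibition at 5 µM, scaled per plate between neutral and stimulator controls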;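 also: PAF is a Pseudomonas aeruginosa culture filtrate used as stimulus; plate controls were PAF-stimulated DMSO wells for no effect and unstimulated DMSO wells for full effect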
KKLEB tox: cytotoxicity in KKLEB CF airway cells, primary screen, cytotoxicity control for CF NF-kB inhibitor project, cell-based, uHTS, fluorescence assay plates; AID 602141, 2011; KKLEB CF airway cells viability, ATPlite luminescence, overnight; active compounds read low; cells stimulated with P. aeruginosa culture filtrate; hit rate 0.36% among 360,000; activity change (cytotoxicity), % at 5 µM;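 active = corrected activity change at or below -50% at 5 µM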
TROY signal inh: inhibitors of TROY-driven NF-kB signaling, primary screen, Q293 LMP1-TROYcd cells, NF-kB luciferase, uHTS | AID 1347056, 2019 | Q293 LMP1-TROYcd NF-kB luciferase reporter, 4 h | hit rate 0.98% among 360,000 | inhibition, % at 10 µM;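 active = compounds whose plate-normalised and pattern-corrected inhibition of the luciferase reporter signal at the single screening dose is 50% or more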
HIF-2a block: HIF-2a reporter inhibitors, primary screen, luminescence, 786-0 RCC cells | 786-0 RCC cells HIF-2a reporter, luciferase luminescence, overnight | inhibition, % at 18.8 µM | hit rate 0.72% among 360,000;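 active = inhibition of the luminescence signal of 40% or more relative to plate controls, in a single-dose primary screen at 18.75 µM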
TWEAK Fn14 block: inhibitors of TWEAK-Fn14 signaling, primary screen, luciferase reporter cells, uHTS; TWEAK-stimulated Fn14 reporter cells, luciferase luminescence, 8 h; inhibition, % at 10 µM; hit rate 2% among 360,000; in the data active = inhibition above about 50%
An asterisk follows results filed as active; x = no result shown.

SMILES | Peg3 prom inh | CF NFkB inh | KKLEB tox | TROY signal inh | HIF-2a block | TWEAK Fn14 block
Cc1ccc(-c2cc(C(=O)N3CCOCC3)no2)cc1 | -8 | -36 | 3 | 67* | 31 | 86*
Cc1csc(NC(=O)c2cccnc2)n1 | -51 | 6 | 2 | -19 | -114 | 83*
CCOC(=O)c1c(C)[nH]c(C2=NNC(=NC3CC3)SC2)c1C | 44 | 5 | 16 | 84* | 39 | 85*
O=C1NC(=Nc2ccccc2Cl)S/C1=C\c1cccc([N+](=O)[O-])c1 | 31 | 34 | -23 | 70* | 10 | 10
Cc1cccc2cc3c(N)c(C(=O)Nc4ccc(N5CCOCC5)cc4)sc3nc12 | 56* | -60 | -31 | 51* | -21 | 58*
COc1cc(C(=O)OCc2nc3ccsc3c(=O)[nH]2)c([N+](=O)[O-])cc1OC | 4 | -8 | 10 | -1 | 17 | 7
CC(=O)C1C(c2ccc3ncccc3c2)NC(=O)NC1(O)C(F)(F)F (stereo not given) | -2 | 5 | 5 | -11 | 19 | -2
COc1ccc(OC)c(Nc2ncnc3ccccc23)c1 | -7 | 11 | -2 | -11 | -9 | -8
Brc1ccc(OCc2ccccc2)c(CNCc2ccncc2)c1 | 51* | 15 | -12 | 52* | 3 | 27
O=C(CSc1ncnc2c1nnn2Cc1ccccc1)NC1CCCC1 | 5 | 16 | -5 | 17 | 17 | 9
O=C1CC(Sc2nnnn2-c2ccccc2)C(=O)N1c1cccc(Cl)c1 (stereo not given) | 116* | 45 | -15 | 9 | 40 | -14
S=C(Nc1ccccc1)Nc1ccc2cn[nH]c2c1 | -288 | 35 | -16 | 22 | -273 | 8
CC1CCN(S(=O)(=O)c2ccc3c(c2)C(=NO)c2cc(S(=O)(=O)N4CCC(C)CC4)ccc2-3)CC1 | 100* | 83* | -5 | -17 | 1 | -127
COCCC(=O)N1CCC(Oc2ccc(C(=O)NC3Cc4ccccc4C3)cc2)CC1 | -15 | -7 | 2 | 0 | 2 | 16
CC(C)n1c(SCC(=O)N2c3ccccc3Sc3ccccc32)nc2c1c(=O)n(C)c(=O)n2C | 34 | 41 | 12 | 12 | 15 | -16
O=C(/C=C1\C(=O)Nc2ccccc21)/C=C1\C(=O)Nc2ccccc21 | 26 | 8 | -4 | -9 | 39 | 4
Cc1nn(CCc2nn[nH]n2)c2nc(-c3ccc(C4CCCCC4)cc3)cc(C(F)(F)F)c12 | 24 | 76* | -57* | 56* | 12 | 26
CCCc1cc(=O)[nH]c(SCC(=O)Nc2ccc(Br)cc2Br)n1 | 11 | 8 | 10 | 68* | 14 | -18
c1ccc(Nc2nc(NCc3ccco3)c3ccccc3n2)cc1 | -68 | 26 | -14 | -6 | -187 | 52*
O=C(CCN1CCCCC1)Nc1ccccc1 | -1 | 5 | 2 | -14 | 13 | 7
CCOC(=O)C(CC1=CS(=O)(=O)c2ccc(Cl)cc21)(NC(C)=O)C(=O)OCC | 11 | 15 | -13 | -18 | 10 | 22
Cc1ccc(S(=O)(=O)NC2=C(N3CCN(Cc4ccccc4)CC3)C(=O)c3ccccc3C2=O)cc1 | -37 | 0 | -1 | 10 | -80 | -1
Cc1cc(=O)[nH]c(SCC(=O)N2CC3(C)CC2CC(C)(C)C3)n1 (stereo not given) | 13 | -6 | 2 | 2 | 13 | 9
COc1ccc(C2NS(=O)(=O)N=C2N)cc1 (stereo not given) | -5 | 15 | -8 | 7 | 8 | -2
O=C(CSc1nc2ccccc2o1)Nc1nc2c(s1)CCCC2 | -34 | -12 | 3 | 0 | -9 | 89*
SMILES | Peg3 prom inh | CF NFkB inh | KKLEB tox | TROY signal inh | HIF-2a block | TWEAK Fn14 block
Cc1sc2ncnc(N3CCC(C(=O)N(C)CC(=O)Nc4ccc(Cl)c(C(F)(F)F)c4)CC3)c2c1C | 64* | 49 | -26 | 58* | 9 | 51*
COc1cc(Cn2c3ccc(NC(=O)CC(C)(C)C)cc3c(=O)n2C)ccc1F | 0 | -14 | 3 | -11 | 3 | -3
O=C(NCc1ccccc1)c1onc(CSc2ccc(F)cc2)c1C(=O)NCCCN1CCOCC1 | 7 | -5 | -13 | -14 | 21 | -19
CCc1ccccc1NC(=O)C1NC(=O)CC1c1ccccc1 (stereo not given) | 5 | -6 | 8 | -8 | 9 | -3
COc1ccc(NC(=O)Nc2nnc(CC(=O)NCc3ccccc3)s2)cc1 | -13 | -22 | 1 | 6 | -9 | -13
CC1CCN(c2ncnc3c2cnn3-c2ccccc2)CC1 | -387 | -25 | -30 | 14 | -222 | -5
Cc1ccc(S(=O)(=O)NCC(=O)OCc2cc(=O)oc3c(C)c(C)ccc23)cc1C | 2 | -6 | -4 | 0 | -10 | 6
Cc1ccc(CCC(=O)Nc2ccc(C)c(C)c2)o1 | -42 | -5 | 5 | -30 | -54 | -1
COc1ccc(N=C2C(=Nc3ccc(OC)cc3)N(c3ccccc3)C(=S)N2C(=O)c2ccc(Cl)cc2)cc1 | -218 | -13 | 14 | 18 | -168 | 66*
CN=C1SC(CC(=O)Nc2cc(Cl)ccc2Cl)C(=O)N1C (stereo not given) | 19 | -24 | 10 | -8 | 12 | -9
O=C1c2ccccc2NC(c2cccc(O)c2)N1O (stereo not given) | -46 | -18 | 7 | 83* | -104 | 18
CC1(C)CCN2CCC(C)(C)c3c(O)ccc1c32 | 48 | 23 | -10 | 47 | 15 | 64*
Nc1ncnc2c(C3OC(CO)C(O)C3O)scc12 (stereo not given) | 90* | 37 | -15 | 65* | 50* | 100*
COc1ccc(/C=C2/SC(=S)N(CCCC(=O)Nc3cccc(O)c3)C2=O)cc1 | -53 | -17 | 1 | -18 | 56* | -16
Cc1oc(CC(C)C)cc1C(=O)Nc1cccc2ccccc12 | 3 | -3 | 9 | x | 13 | 21
O=C(CSc1ncccc1-c1nc2ccccc2[nH]1)N1CCCCC1 | 5 | -31 | 13 | 45 | -48 | 58*
O=C1N[C@@H](c2ccccc2)COC(=O)[C@@H](Cc2ccc(F)cc2)CC/C=C/C[C@@H]1CC(=O)N(CCO)Cc1ccccc1 | 27 | -16 | 10 | 18 | 8 | 60*
COc1ccc(-c2csc(NC(=S)NC(=O)/C=C/c3ccc(C(C)C)cc3)n2)cc1OC | -5 | 14 | 9 | 70* | -17 | 66*
COc1ccc(-c2cc(C(F)(F)F)nc(S(=O)(=O)CCCC(=O)Nc3cc(C)on3)n2)cc1OC | 111* | 102* | -75* | 52* | -55 | 96*
Cc1cc(C)c(NC(=O)CSc2nc3ccc(NC(=O)CSc4nnnn4Cc4ccccc4)cc3s2)c(C)c1 | -29 | -35 | -8 | -27 | -38 | -14
